Source: PubChem (several laboratories)
Most compounds without a hit are left out; they make up all but 27% or so of the library.
CYP2C9 act: activators of human CYP2C9; recombinant CYP2C9, luciferin-H conversion, luminescence; active compounds read high; factor 1 = untreated enzyme, 0 = blocked; activation factor at 5 µM; 96,000 compounds, 1.4% hits; AID 1024;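 active means activation factor of 2 or more for CYP2C9 at a 5 µM dose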;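 further: 0 = sulfaphenazole-blocked wells and 1 = vehicle-only wells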
Target sequence (P11712 whole entry, looked up): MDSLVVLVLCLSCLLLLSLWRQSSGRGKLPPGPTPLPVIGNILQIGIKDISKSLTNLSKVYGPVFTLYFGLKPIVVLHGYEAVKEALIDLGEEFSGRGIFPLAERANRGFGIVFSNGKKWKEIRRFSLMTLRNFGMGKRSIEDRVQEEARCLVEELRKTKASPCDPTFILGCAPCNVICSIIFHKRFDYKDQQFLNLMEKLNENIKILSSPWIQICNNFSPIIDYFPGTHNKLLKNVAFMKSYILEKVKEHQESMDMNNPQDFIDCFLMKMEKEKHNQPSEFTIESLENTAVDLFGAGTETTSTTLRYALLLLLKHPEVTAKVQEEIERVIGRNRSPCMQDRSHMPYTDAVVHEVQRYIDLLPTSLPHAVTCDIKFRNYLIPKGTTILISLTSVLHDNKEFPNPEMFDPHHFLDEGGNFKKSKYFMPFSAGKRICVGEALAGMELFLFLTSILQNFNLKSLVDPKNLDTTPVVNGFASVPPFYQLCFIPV
CYP2C9 inhib: inhibitors of human CYP2C9 | P11712 | inhibition, % at 5 µM | CYP2C9 Supersomes, luciferin-H conversion, luminescence | 96,000 compounds, 20% hits;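 active means blocking of liver enzyme CYP2C9 beyond about 50% at 5 µM, limit read from the data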
CYP2C19 act: cytochrome P450 2C19 (human) activation. P33261. recombinant CYP2C19, luciferin-H EGE luminescence; active compounds read high; 0 = fully inhibited enzyme, 1 = untreated enzyme. activation factor at 5 µM. 96,000 tested, under 10 active;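 active means activation factor of at least 2 at 5 µM in the primary screen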;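 further: 0 = wells with 2.5 mM tranylcypromine and 1 = vehicle-only wells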
CYP2C19 inhib: inhibitors of human CYP2C19; P33261; CYP2C19 Supersomes, luciferin-H EGE luminescence, 30 min; inhibition, % at 5 µM; 96,000 compounds, 21% hits;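 active means CYP2C19 inhibition above a set limit at 5 µM in the primary screen, cut at about 50% in these data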;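 further: plate controls were negative control wells for no effect and 2.5 mM tranylcypromine positive control for full effect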
Cav3 T inh: blocks human Cav3.2 T-type calcium channel | AID 449739 | 100,000 compounds, 4% hits | Cav3.2-expressing cells, Fluo-4 calcium fluorescence FDSS; active compounds read low | B-score at 10 µM | O95180;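 active means single-dose well whose peak fluorescence ratio is a statistical outlier from its plate by either plate-standardised score or position-corrected B-score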
* = called active by the depositor; x = no result shown.

SMILES	CYP2C9 act	CYP2C9 inhib	CYP2C19 act	CYP2C19 inhib	Cav3 T inh
O=C(Nc1ccncc1)c1ccccc1F	0.6	45	0.4	64*	-0.035
CCOC(=O)C1CCCN(CCCc2ccccc2)C1 (stereo unspecified)	0.8	20	0.2	80*	1.3
COc1ccc(OC)c(S(=O)(=O)Nc2ccc(O)c3ccccc23)c1	0.2	84*	0.2	76*	-0.73
COc1ccc(NC(=O)N2CCn3c2nc2ccccc23)cc1	0.3	71*	0.5	49	-0.77
CS(=O)(=O)N1CCC(C(=O)Nc2ccc3c(c2)OCCO3)CC1	1.1	-7	1	-1	0.28
Cc1cc(C(=O)N2CCN(c3ncccn3)CC2)cs1	0.6	40	0.2	78*	0.1
Cc1nc(NC(C)c2ccccc2)c2oc3ccccc3c2n1 (stereo unspecified)	0.4	61*	0.6	44	-1.9
O=C(COc1ccc(Cl)cc1Cl)Nc1ccc2nc3n(c(=O)c2c1)CCCC3	0.5	46	0.8	21	-0.62
CCS(=O)(=O)N1Cc2ccccc2CC1C(=O)Nc1ccc(NC(C)=O)cc1 (stereo unspecified)	0.5	48	0.9	13	1.6
Cn1c(=O)n(C)c2cc(S(=O)(=O)NCCc3ccccc3)ccc21	0.9	5	0.6	35	-0.65
O=S(=O)(CCN(CCS(=O)(=O)C(F)(F)F)CC1CCCO1)C(F)(F)F (stereo unspecified)	1.1	-9	1	3	-3.5
Cc1onc(-c2ccccc2Cl)c1C(=O)NCc1ccccc1	0.4	58*	0.1	88*	-0.42
CCN=c1scc(C)n1/N=C/c1ccsc1	0.6	38	0.4	60*	-0.86
O=C(NCc1ccco1)c1cccc(Nc2nc3ccc(Br)cc3[nH]2)c1	0.1	91*	0.7	34	-3.1
COCCCNC(=S)NNC(=O)c1cccnc1	0.8	20	1	-4	1.2
COc1ccc(NC(=O)CSc2ncccc2C(=O)OC(C)C)cc1OC	0.2	77*	0.1	92*	-0.11
CC(=O)Nc1ccc(C(=O)N/N=C/c2ccccc2OC(=O)c2ccc(Cl)cc2)cc1	0.4	60*	0.6	40	0.47
COC(=O)c1[nH]c2ccc(Cl)cc2c1NC(=O)CN1CCC(C(N)=O)CC1	0.9	9	0.9	12	-0.19
CS(=O)(=O)N1Cc2ccccc2CC1C(=O)Nc1ccccc1C(N)=O (stereo unspecified)	0.9	9	0.9	5	0.4
COc1cc(-c2nnc3n2N=C(c2ccccc2)CS3)cc(OC)c1OC	0.3	68*	0.3	73*	-1.6
O=C(COC(=O)Cn1cnc2ccccc21)NCCC1=CCCCC1	1.1	-12	1	-3	-0.77
Cc1ccc(S(=O)(=O)NC(CCc2ccccc2)CC(=O)C(C)(C)C)cc1 (stereo unspecified)	x	x	x	x	-0.83
COC(=O)[C@@H](NC(=O)N(C1CCCCC1)C1CCCCC1)C(C)C	0.7	30	0.8	17	-2.1
CCn1c(SCc2nc(-c3ccc(OC)c(OC)c3)no2)nnc1-c1cccs1	0.7	29	0.8	23	0.49
Cc1cc(NC(=O)CCC(=O)N(CC(=O)NC2CCCC2)c2ccc3c(c2)OCCO3)no1	0.9	5	1	3	-0.016
SMILES	CYP2C9 act	CYP2C9 inhib	CYP2C19 act	CYP2C19 inhib	Cav3 T inh
COc1ccc2c(c1)C(C)(CCN)C(=O)N2C (stereo unspecified)	x	x	x	x	0.72
CCOc1ccccc1C(=O)NCCCN1CCN(CCCNC(=O)c2ccccc2OCC)CC1	1.2	-19	1	-4	-0.13
C=C1CC2C(=O)N(Cc3cc(OC)ccc3OC)C(C(=O)OCC)(C(=O)OCC)C1N2C(=O)OC(C)(C)C (stereo unspecified)	x	x	x	x	-0.45
COCCNC(=O)C(c1cccs1)N(C(=O)Cn1nnc2ccccc21)c1ccc2c(c1)OCO2 (stereo unspecified)	1	4	0.9	11	0.31
c1ccc(-n2c(-c3ccncc3)nnc2-c2cccs2)cc1	0.5	54*	0.3	71*	2.1
CCOc1ccc(-c2nnn(CC(=O)Nc3cc(OC)cc(OC)c3)n2)cc1OCC	1	0	0.9	8	-0.094
COc1cccc(-n2nc(C(=O)N3CC(C)CC(C)C3)c3ccccc3c2=O)c1 (stereo unspecified)	0.4	58*	0.5	47	-1.8
O=C1CSc2ccccc2N1Cc1ccc(F)cc1	0.3	70*	0.3	69*	-0.45
O=C1c2cc(F)ccc2OC2(CCNCC2)C12CC(c1ccccc1)=NO2 (stereo unspecified)	x	x	x	x	0.59
